PubChem BioAssay (NCI)
“And” between values parts separate entries of the source, which are not always exact repeats. Equal entries are not always repeated. The panel holds about 83,000 compounds, 20% with a hit somewhere; the sample as a whole holds those more often.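 Values shown are percent growth following 48 h exposure of cells in 96-well plates to a single concentration of compound; below 10 was considered active.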 The source made the active and inactive calls.

These compounds were tested on MDA-MB-468 breast (assay: NCI-60 one-dose screen, 48 h (100 = growth as untreated, 0 = no growth, -100 = all killed)). Settings: 10 µM unless noted.

SMILES	growth
Oc1ccc(Br)cc1CN1CCN(Cc2ccc(Cl)cc2)CC1	95.9% (inactive)
ClCCN(CCCl)c1ccc(/C=N\N=C\c2ccc(N(CCCl)CCCl)cc2)cc1	50% (inactive)
CCNc1nc(Cl)nc(NCC)n1	106% (inactive)
CC[C@H](C)[C@H](NC(=O)[C@H]1CCCCN1C)C(=O)N(C)[C@H](CCc1nc(C(=O)N[C@@H](Cc2ccccc2)C[C@H](C)C(=O)OC)cs1)C(C)C	35% (inactive)
CC[C@H](C)[C@H](NC(=O)c1nccn1C)C(=O)N(C)[C@H](C[C@@H](OC(C)=O)c1nc(C(=O)N[C@@H](Cc2ccccc2)C[C@H](C)C(=O)OC)cs1)C(C)C	25.7% (inactive)
CCCn1cc2c3c(cccc31)[C@H]1C[C@@H](C)CN(C)[C@@H]1C2	95.5% (inactive)
C[N+]12CN3CN(CN(C3)C1)C2	119% (inactive)
CC[C@H](C)[C@H](NC(=O)[C@H]1CCCCN1C)C(=O)N(C)[C@H](C[C@@H](OC(C)=O)c1cccc(C(=O)N[C@@H](Cc2ccccc2)C[C@H](C)C(=O)OC)n1)C(C)C	40.9% (inactive)
O=C(Nc1ccc([As]=[As]c2ccc(NC(=O)c3ccccc3)cc2)cc1)c1ccccc1 (centres undefined)	-74.8% (active)
NC(=O)C(Cl)Cl	103% (inactive)
O=C(CCCc1ccc(N(CCCl)CCCl)cc1)OCc1ccccc1	87% (inactive)
O=C(NC(Cl)=C(Cl)Cl)P(=O)(c1ccccc1)c1ccccc1	101% (inactive)
CCOC(=O)[C@@H](C)C[C@H](Cc1ccccc1)NC(=O)c1csc([C@@H](C[C@H](C(C)C)N(C)C(=O)[C@@H](NC(=O)[C@H]2CCCCN2C)C(C)(C)CC)OC(C)=O)n1	19.5% (inactive)
COc1ccc(/C=C(/C)[N+](=O)[O-])cc1OC	-87.6% (active) and -87% (active)
CC[C@H](C)[C@@H]([C@@H](CC(=O)N1CCC[C@H]1[C@H](OC)[C@@H](C)C(=O)N[C@H](C)[C@@H](O)c1ccccc1)OC)N(C)C(=O)[C@@H](NC(=O)[C@@H](NC)C(C)C)C(C)C	37% (inactive)
O=C(Nc1ccc(O)cc1)C(Cl)(Cl)Cl	95.2% (inactive)
O=C(O)C(Cl)(Cl)C(F)(F)F	106% (inactive)
CN1CCN(c2ccc(Cl)cc2)CC1	71.1% (inactive)
CC(C)(C)N(Cc1ccccc1)N=O	93.2% (inactive)
CCC1CN1P(=O)(OCCOC)N1CC1CC (centres undefined)	110% (inactive)

SMILES	growth
CC1=C[C@H]2O[C@@H]3C[C@H]4OC(=O)/C=C\C=C\[C@H]([C@@H](C)O)OCC[C@@H](C)[C@H](O)C(=O)OC[C@@]2(CC1)[C@]4(C)[C@]31CO1	-66.7% (active)
COc1cc(/C=N/C2=C(C#N)C(c3ccco3)c3c(c4cc(C)ccc4oc3=O)O2)cc(OC)c1OC (centres undefined)	109% (inactive)
O=C([O][Hg][c]1ccccc1)c1ccccc1	-67.2% (active)
NC1CC2CCCCC2CC1(O)c1ccccc1 (centres undefined)	98.2% (inactive)
CC[C@H](C)[C@@H]1OC(=O)C(C)(C)[C@H](O)[C@H](Cc2ccccc2)OC(=O)[C@H](C(C)C)OC(=O)[C@@H](NC(=O)c2cccc(NC=O)c2O)[C@@H](C)OC1=O	9.86% (active)
COc1ccc(C2SCC(=O)Nc3c2c(C)nn3-c2nc3ccc(C)cc3s2)cc1O (centres undefined)	23.4% (inactive)
CC1(C)[C@H](O)[C@H](F)C[C@@]2(C)Oc3ccc(C(=O)Nc4ccc5c(c4)NC(=O)C54CCN(CCCCC#N)CC4)cc3C[C@H]12	7.2% (active)
O=C(O)c1ccc(=O)[nH]c1	95.8% (inactive) and 102% (inactive)
COc1ccc(S(=O)(=O)Nc2c(/C=C\c3cc(OC)c(OC)c(OC)c3)ccc(OC)c2O)cc1OC	14.1% (inactive)
COc1ccc(Nc2ccnc3cc(Cl)ccc23)cc1CN(CCCl)CCCl	-58.6% (active)
CC(N)Cc1ccc(O)cc1 (centres undefined)	107% (inactive)
Cc1ccc(NC2=N[C@]34CC(=O)CC[C@]3(C)[C@H]3CC[C@]5(C)C(=O)CC[C@H]5[C@@H]3C[C@@H]4S2)c(C)c1	17% (inactive)
CC/C(Cc1ccccc1)=C(\c1ccc(OCCN2CCCC2)cc1)c1ccc(OC(=O)NCc2ccccc2)cc1	14.8% (inactive)
CN1C(=O)N[C@H]2[C@@H]3NC(=O)c4ccc(Br)n4[C@@H]3C[C@]21O	-50.6% (active)
CC(=O)OCC1O[C@@H]([S-])C(OC(C)=O)[C@H](OC(C)=O)[C@@H]1OC(C)=O.[Au+].c1ccc(CN2[CH-]N(Cc3ccccc3)C(c3ccccc3)=C2c2ccccc2)cc1	-61.7% (active)
ClCCN(CCCl)c1nc(Cl)c(C2CC(c3ccccc3)=NN2c2ccccc2)s1 (centres undefined)	75.4% (inactive)
Cc1c2ccncc2c(C)c2c1[nH]c1ccccc12	-54.9% (active)
OB([O][Hg][c]1ccccc1)[O][Hg][c]1ccccc1	-71.2% (active)
CN(CCCCN(C)CCOS(C)(=O)=O)CCOS(C)(=O)=O	76.9% (inactive)
